Hits are enriched below; roughly 1.1% of the tested compounds scored in any of these assays.
HTR5A inv ag = counter-screen for OPRM1-OPRD1 inverse agonists: human HTR5A inverse agonism. HTR5A cell line, luminescence. P47898. inhibition, % at 9.3 µM. actives 0.083% (n = 340,000); in the data active = inhibition mostly above about 23%, no sharp cut-off; inactive = mostly below about 18%;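 also: 0% = cells with DMSO and 100% = no-cell wells with DMSO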
Target sequence (P47898 whole entry, looked up): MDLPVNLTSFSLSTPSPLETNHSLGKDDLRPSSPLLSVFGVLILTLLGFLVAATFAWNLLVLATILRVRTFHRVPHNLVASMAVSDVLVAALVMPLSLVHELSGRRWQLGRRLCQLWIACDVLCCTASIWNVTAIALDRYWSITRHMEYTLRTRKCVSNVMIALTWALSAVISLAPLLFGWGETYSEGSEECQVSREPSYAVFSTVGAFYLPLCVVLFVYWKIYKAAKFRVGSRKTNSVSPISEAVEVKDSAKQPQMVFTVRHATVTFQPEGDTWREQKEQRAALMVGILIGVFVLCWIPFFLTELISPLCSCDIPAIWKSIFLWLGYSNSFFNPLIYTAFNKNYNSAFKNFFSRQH
OPRM1-OPRD1 ag = agonists of human mu-delta opioid receptor heterodimerization; P35372+P41143; cells, OPRM1-OPRD1 heterodimerization, luminescence; activation, % at 9.3 µM; actives 0.3% (n = 340,000); AID 504326; in the data active = activation above about 18%;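 also: 0% = vehicle-treated cells and 100% = reference agonist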
HTR5A ag = HTR5A agonism, opioid heterodimer counter-screen. activation, % at 9.3 µM. actives 0.61% (n = 340,000). HTR5A agonist assay, luminescence, cell-based. P47898; in the data active = activation mostly above about 9.5%, no sharp cut-off; inactive = mostly below about 7.6%;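 also: 0% = cells with vehicle only and 100% = reference agonist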
MOR-DOR inv ag = inverse agonists of human mu-delta opioid receptor heterodimerization; cell-based MOR-DOR heterodimer luminescence, inverse agonism; actives 0.21% (n = 340,000); P35372+P41143; AID 504357; inhibition, % at 9.3 µM; in the data active = inhibition above about 22%, passing the limit was not always enough;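 also: 0% = cells with DMSO and 100% = wells without cells with DMSO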
Numbers without * were called inactive.

SMILES	HTR5A inv ag	OPRM1-OPRD1 ag	HTR5A ag	MOR-DOR inv ag
O=C(COC(=O)c1cc(Cl)ccc1[N+](=O)[O-])NCc1ccc(Cl)cc1Cl	-5	5	1	-26
Cc1ccc(-c2csc3ncnc(-n4nnc5ccccc54)c23)cc1C	9	1	-3	-8
Cc1ccc(C2Nc3ccccc3NC3=C2C(=O)CC(C)(C)C3)c(O)c1 (configuration not stated)	-4	-2	1	7
COc1ccc(C)cc1N(CC(=O)Nc1cccc(N(C)S(C)(=O)=O)c1)S(C)(=O)=O	-18	-2	9	10
Nc1cccc(Nc2nc(OC(C(F)(F)F)C(F)(F)F)nc(OC(C(F)(F)F)C(F)(F)F)n2)c1	-10	10	12*	-56
CCN(CC)CCNC(=O)c1cc2c(=O)n(CC)c3ccccc3c2s1	14	-2	-4	7
Cc1cccc(N(C)C(=O)COc2cc(=O)n(C)c3ccccc23)c1	-31	-1	11*	4
O=C(CSc1ncn[nH]1)Nc1ccc(Cl)c(Cl)c1	6	-3	8.7*	16
CC(C)(C)NC(=O)CC1C[C@H](C(=O)N2CCOCC2)[C@@]2(CCC3CCCC3)c3[nH]c4ccccc4c3CCN2C1=O (some centres not stated)	-29	2	8.6*	-9
CC1CCCC(C)N1C(=O)COC(=O)c1cc(S(=O)(=O)N2CCOCC2)ccc1Cl (configuration not stated)	11	-3	-5	13
CCn1c2ccccc2c(=O)c2ccccc21	12	-1	2	3
O=C(CCCCCn1c(=S)[nH]c2ccc(N3CCOCC3)cc2c1=O)NCc1ccc2c(c1)OCO2	-31	-2	12*	9
O=C(N/N=C/c1cccc2ccccc12)c1ccc(CN2CCOCC2)cc1	-42	-2	12*	7
O=C(CSC1=NCCS1)c1ccc(Cl)cc1	-30	2	11*	-13
Fc1ccc(CN2CCN(C(c3ccccc3)c3ccccc3)CC2)cc1	4	16	-1	-76
COc1ccccc1OCC(=O)/C=C1/N(C)c2ccccc2C1(C)C	12	3	-5	-13
CC(=O)c1cccc(NC(=O)NCc2ccccn2)c1	-33	1	1	-5
CCOc1ccc(NC(=O)Cc2ccc(S(=O)(=O)N3CCCCC3)cc2)cc1OCC	14	-1	11*	5
Nc1ccc2nn(-c3ccccc3)nc2c1	-31	10	12*	-51
CC(=O)c1ccc(NC(=O)CSc2ccsc2[N+](=O)[O-])cc1	-22	-2	9.4*	10
CCN(CC)CCNC(C(=O)Nc1cc(C(F)(F)F)ccc1Cl)c1ccccc1 (configuration not stated)	-18	-1	0	6
N#CNC(=Nc1ccccc1)SCc1ccc(C(=O)O)cc1	-6	-1	2	6
CC(C)c1onc(C(=O)NCc2ccccn2)c1[N+](=O)[O-]	-4	0	2	3
CC1N(O)C(c2ccc(Cl)cc2Cl)N(O)C1(C)C (configuration not stated)	-22	-1	-1	5
COc1ccccc1NNC(=O)c1cc(C(C)(C)C)nn1Cc1ccccc1	-12	-4	7	19
SMILES	HTR5A inv ag	OPRM1-OPRD1 ag	HTR5A ag	MOR-DOR inv ag
C(=N\Nc1nc2ccccc2[nH]1)/c1cccc2cccnc12	0	-1	-5	4
CCN1CCN(C(=O)c2ccc3c(=O)n(C4CCCC4)c(=S)[nH]c3c2)CC1	12	-2	9.3*	9
COc1cc(NC(=O)c2ccccc2)c(OC)cc1NC(=O)Cc1ccc(C)cc1	-35	4	9.6*	-16
CCCCCCCCCS(=O)(=O)Nc1cc(C)ccn1	-13	-2	5	10
CCOC(=O)c1csc(NC(=O)c2ccc(S(=O)(=O)N(CC)CC)cc2)n1	-26	1	12*	-6
O=CC1=C(c2ccccc2)Oc2ccccc2O1	-42	6	11*	-29
O=C(Nc1nccs1)c1cc(S(=O)(=O)N2CCCCC2)ccc1Cl	-5	-1	5	4
BrC(/C=C\c1ccccc1)=N/Nc1nc(N2CCOCC2)nc(N2CCOCC2)n1	-12	-4	-2	20
Clc1ccc(CN2CCc3c([nH]c4ccccc34)C2)cc1Cl	-52	10	14*	-50
COC(=O)c1c(NC(=O)CN2CCN(c3ccccc3OC)CC2)c2cc(C)ccc2n1C	-9	0	1	-1
N#CCCN(C(=O)COC(=O)CCc1nc2ccccc2c(=O)[nH]1)c1ccc(F)cc1	-38	-1	10*	7
COc1ccc(/C=N\NC(=O)c2cc(OCC(F)(F)F)ccc2OCC(F)(F)F)cc1	1	16	0	-80
COc1ccccc1N1CCN(C(=O)c2noc(C)c2[N+](=O)[O-])CC1	8	-1	9	6
CCN(CC)C(=O)CSc1ncnc2sc(-c3ccccc3)cc12	-8	2	9.3*	-11
O=C(NCc1ccccc1F)c1ccc(S(=O)(=O)N2CCCCCC2)cc1	-5	-1	2	6

Screening results as filed in PubChem BioAssay.
